# According to PubChem BioAssay (NCATS):
# Results filed as inconclusive are left out. Where a call stands in place of a potency, no number is given. The source made the active and inactive calls. Calls come from the whole dose curve; as a rule, active = well fitted cell-killing curve with a large enough effect; inconclusive = small, poorly fitted or top-dose-only effect, or effect the other way; inactive = no such curve, though single readings can be large or run the other way.
# Assays:
# [1] = Quantitative High-Throughput drug screen in 47 multiple myeloma cell lines against the NCATS MIPE library collection: H1112_PLB cell viability assay (AID 1918967; note: nearly all actives have a fitted effect of over 30% in size)
# How it was run: (§1)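 We plated 500 myeloma cells per well, pinned in MIPE 4.0 compounds, and incubated for 48 hours at 37C. ATP was then quantified with CellTiter-Glo, with DMSO and media-only wells defining 100% and 0%.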
# [2] = Quantitative High-Throughput drug screen in 47 multiple myeloma cell lines against the NCATS MIPE library collection: Karpas25_ECACC cell viability assay (AID 1918968; note: nearly all actives have a fitted effect of over 35% in size)
# How it was run: as §1
# [3] = Quantitative High-Throughput drug screen in 47 multiple myeloma cell lines against the NCATS MIPE library collection: KMS27_JCRB cell viability assay (AID 1918970); note: nearly all actives have a fitted effect of over 30% in size
# How it was run: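 CellTiter-Glo luminescence after 48 h drug exposure at 37 °C; 500 cells/well, 1536-well format, pin-tool compound addition; DMSO = 100%, media-only = 0% viability.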
# [4] = Quantitative High-Throughput drug screen in 47 multiple myeloma cell lines against the NCATS MIPE library collection: KMS12BM_JCRB cell viability assay (AID 1918971); note: nearly all actives have a fitted effect of over 35% in size
# How it was run: (§2)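 Myeloma cell lines, 500 cells per well, exposed to MIPE 4.0 library compounds for 48 h at 37C, 5% CO2. Viability from ATP by CellTiter-Glo luminescence; normalised to DMSO (100%) and media-only (0%) wells.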
# [5] = Quantitative High-Throughput drug screen in 47 multiple myeloma cell lines against the NCATS MIPE library collection: KMS21BM_JCRB cell viability assay (AID 1918974); conditions: ATP luminescence, 48 h; viability: at 45.8 µM (top of the series) unless noted
# How it was run: as §1
# [6] = Quantitative High-Throughput drug screen in 47 multiple myeloma cell lines against the NCATS MIPE library collection: MMM1_PLB cell viability assay (AID 1918976); note: nearly all actives have a fitted effect of over 35% in size
# How it was run: (§3)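 500 cells/well per myeloma line exposed to pinned MIPE 4.0 compounds for 48 h at 37 °C, 5% CO2. Viability read as ATP by CellTiter-Glo luminescence, normalised to DMSO-only (100%) and media-only (0%) wells.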
# [7] = Quantitative High-Throughput drug screen in 47 multiple myeloma cell lines against the NCATS MIPE library collection: MOLP8_DSMZ cell viability assay (AID 1918977); note: nearly all actives have a fitted effect of over 45% in size
# How it was run: as §3
# [8] = Quantitative High-Throughput drug screen in 47 multiple myeloma cell lines against the NCATS MIPE library collection: KMS12PE_JCRB cell viability assay (AID 1918972); note: nearly all actives have a fitted effect of over 30% in size
# How it was run: as §2
# [9] = Quantitative High-Throughput drug screen in 47 multiple myeloma cell lines against the NCATS MIPE library collection: KMS26_JCRB cell viability assay (AID 1918975); note: nearly all actives have a fitted effect of over 45% in size
# How it was run: as §2
# [10] = Quantitative High-Throughput drug screen in 47 multiple myeloma cell lines against the NCATS MIPE library collection: KMS20_JCRB cell viability assay (AID 1918973); note: nearly all actives have a fitted effect of over 45% in size
# How it was run: as §1
# Potency is the fitted concentration of half-maximal effect.
SMILES,Potency [1],Potency [2],Potency [3],Potency [4],viability [5],Potency [6],Potency [7],Potency [8],Potency [5],Potency [9],Potency [10]
C[Se]CCC(N)C(=O)O (stereo not given),inactive,inactive,inactive,inactive,325% [at 92.2 µM] (active),0.855 µM (active),inactive,–,–,–,–
O=C(O)c1cc(=O)c2c(OCC(O)COc3cccc4oc(C(=O)O)cc(=O)c34)cccc2o1,inactive,inactive,–,–,–,–,–,–,–,–,–
CC(C)c1ccc2oc3nc(N)c(C(=O)O)cc3c(=O)c2c1,inactive,inactive,inactive,–,–,–,–,–,–,–,–
Nc1ccc(S(N)(=O)=O)cc1,inactive,inactive,inactive,inactive,–,–,inactive,inactive,inactive,inactive,–
NC(=NCc1ccccc1)NC(=O)c1nc(Cl)c(N)nc1N,0.935 µM (active),2.09 µM (active),33.2 µM (active),inactive,–,–,–,–,–,inactive,7.43 µM (active)
NS(=O)(=O)c1cc(C(=O)O)c(NCc2ccco2)cc1Cl,inactive,inactive,inactive,inactive,–,–,–,–,–,0.209 µM (active),–
O=C(O)CCNC(=O)c1ccc(N=Nc2ccc(O)c(C(=O)O)c2)cc1,inactive,0.0037 µM (active),inactive,–,–,–,–,inactive,–,–,–
Cc1nc2n(c(=O)c1CCN1CCC(c3noc4cc(F)ccc34)CC1)CCCC2,inactive,inactive,inactive,inactive,–,–,inactive,–,–,–,inactive
C[C@H](Cn1cnc2c(N)ncnc21)OCP(=O)(O)O,inactive,inactive,–,inactive,–,–,inactive,inactive,–,inactive,inactive
Nc1cccc2c1CN(C1CCC(=O)NC1=O)C2=O (stereo not given),inactive,4.81 µM (active),inactive,–,–,0.429 µM (active),inactive,inactive,–,0.605 µM (active),–
O=C(OC1C[C@H]2CC[C@@H](C1)[N+]21CCCC1)C(O)(c1ccccc1)c1ccccc1 (stereo not given in full),inactive,inactive,–,inactive,–,–,inactive,inactive,inactive,inactive,–
Cc1cc(Cl)ccc1OCCCC(=O)NO,7.43 µM (active),2.96 µM (active),3.32 µM (active),16.6 µM (active),–,2.64 µM (active),inactive,–,–,8.33 µM (active),4.18 µM (active)
O=Nc1c(-c2c(O)[nH]c3cc(Br)ccc23)[nH]c2ccccc12,10.5 µM (active),5.26 µM (active),–,16.6 µM (active),–,20.9 µM (active),16.6 µM (active),1.18 µM (active),–,18.7 µM (active),5.9 µM (active)
Cc1cc(O)c2c(c1)C(=O)c1cc(O)cc(O)c1C2=O,inactive,2.09 µM (active),inactive,–,–,18.7 µM (active),–,inactive,–,11.8 µM (active),inactive
COc1cc2c(cc1OC)C1CC(=O)C(CC(C)C)CN1CC2 (stereo not given),inactive,inactive,inactive,–,–,20.9 µM (active),–,–,20.9 µM (active),inactive,inactive
O=C1NC(=O)C(c2ccccc2[N+](=O)[O-])=C1Nc1ccc(O)c(Cl)c1,inactive,13.2 µM (active),inactive,–,–,–,–,–,–,–,–
CCOC(=O)C1=C[C@@H](OC(CC)CC)[C@H](NC(C)=O)[C@@H](N)C1,inactive,inactive,inactive,–,–,–,inactive,–,–,inactive,inactive
CN(C)c1ccc2nc3ccc(=[N+](C)C)cc-3sc2c1,8.33 µM (active),0.662 µM (active),1.32 µM (active),4.69 µM (active),–,5.26 µM (active),3.32 µM (active),5.9 µM (active),1.48 µM (active),1.32 µM (active),2.64 µM (active)
CN(C)CCCC1(c2ccc(F)cc2)OCc2cc(C#N)ccc21 (stereo not given),8.33 µM (active),inactive,inactive,–,–,–,–,–,–,inactive,–
CC1=C(C(=O)O)N2C(=O)[C@@H](NC(=O)[C@H](N)C3=CCC=CC3)[C@H]2SC1,inactive,inactive,inactive,inactive,–,–,inactive,–,–,inactive,–
Cc1cccc(C#Cc2ccccc2)n1,inactive,inactive,–,18.7 µM (active),–,–,–,inactive,–,–,–
O=C(CCc1ccc(O)cc1)c1c(O)cc(O)cc1O,0.148 µM (active),0.187 µM (active),1.05 µM (active),0.332 µM (active),–,0.132 µM (active),–,–,–,0.166 µM (active),–
N=C(N)c1ccc2cc(OC(=O)c3ccc(N=C(N)N)cc3)ccc2c1,inactive,9.35 µM (active),inactive,23.5 µM (active),–,0.935 µM (active),–,inactive,–,–,–
CNC[C@H](O)c1ccc(O)c(O)c1,inactive,5.4 µM (active),inactive,19.1 µM (active),–,6.79 µM (active),8.55 µM (active),–,–,10.8 µM (active),10.8 µM (active)
